# Source: PubChem BioAssay (National Center for Advancing Translational Sciences (NCATS))
# FMDV antiviral: antivirals against foot and mouth disease virus; FMDV antiviral cell-based qHTS; Potency, µM (series often up to 57.9 µM), inactives show at the highest dose activity change, negative = inhibition, usual class: inhibitors; hit rate 1.2% among 410,000; calls by dose curve; tested in HEK293T cells; note: read-out not given here; potency is the fitted concentration of half-maximal effect; % is set by controls: 0 for no effect and ±100 for the full control effect; nearly all actives have a fitted effect of over 45% in size
# MARV entry inh: Marburg virus entry inhibition; Marburg virus pseudotyped entry inhibition, cell reporter; Potency, µM (highest dose often 37.8 µM), inactives show at the highest dose activity change, negative = inhibition, hits mostly inhibitors; hit rate 1.8% among 300,000; AID 540276; calls by dose curve; tested in HEK293 cells; note: potency is the fitted concentration of half-maximal effect; % is set by controls: 0 for no effect and ±100 for the full control effect
# Lassa entry inh: inhibitors of Lassa virus binding or cell entry | Lassa virus pseudotype entry inhibition, cell reporter | Potency, µM (highest dose often 37.9 µM), without a hit: top-dose activity change, negative = inhibition, usual class: inhibitors | hit rate 1.2% among 300,000; calls by dose curve; tested in HEK293 cells; note: potency is the fitted concentration of half-maximal effect; % is set by controls: 0 for no effect and ±100 for the full control effect; nearly all actives have a fitted effect of over 50% in size
# Shiga inhibitor: inhibitors of Shiga toxin in Vero cells | Vero cells, Shiga toxin protein synthesis inhibition reporter | inhibition, % at 38.7 µM | hit rate 9.2% among 290,000; in the data active = inhibition mostly above about 28%, no sharp cut-off; inactive = mostly below about 43%; note: 0% is about no effect
# CHX counter: counter-screen hit for Shiga toxin inhibitors, cycloheximide | hit rate 12% among 300,000 | max response, % | AID 2314 | cell reporter, cycloheximide protein synthesis inhibition counterscreen; in the data active = max response mostly above about 13%, no sharp cut-off; inactive = mostly below about 14%; note: read at 38.3 µM for the half of the compounds with a filed dose; 0% is about no effect
# HCV inh: HCV inhibition | Huh7.5.1 HCVcc-Cre infection, luciferase reporter, 44 h | Potency, µM (series often up to 41.8 µM), for the others: at the highest dose activity change, negative = inhibition, hits mostly inhibitors | hit rate 3.4% among 340,000; active = well fitted inhibition curve with a large enough effect; inconclusive = small, poorly fitted or top-dose-only effect, or another doubt; inactive = no such curve, though single readings can be large or run the other way; note: potency is the fitted concentration of half-maximal effect; % is set by controls: 0 for no effect and ±100 for the full control effect
#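 Antiviral activity was scored by luciferase reporter output from cells infected with HCVcc-Cre (~0.5 moi) in presence of compound, 44 h infection period, cells seeded 1,000/well 4 h prior.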
# * = called active by the depositor; ? = inconclusive; · = no result given; [ ] = dose if it differs, or a comment. The list is not random: actives were taken first. Their share in the collection is about 13%.
SMILES,FMDV antiviral,MARV entry inh,Lassa entry inh,Shiga inhibitor,CHX counter,HCV inh
Cc1ccsc1/C=N/N1CCN(c2ccccn2)CC1,8%,?,15%[46.1 µM],55*,31*,-27%
CC1CCC(CN2C(Nc3ccccc3)=NC[C@@H]2Cc2ccccc2)CC1 (stereo not given in full),-19%,·,·,·,·,7.9µM*
O=C(OCCCOc1ccc(F)cc1)c1ccc(O)cc1O,-13%,-1%,-7%,21,21*,-15%
NC(=O)c1cnn(-c2cccc(Cl)c2)c1N,12%,·,·,11,7,7%
O=C(CN(c1ccc(Br)cc1)S(=O)(=O)c1ccc(Cl)c([N+](=O)[O-])c1)NCCc1ccccc1,-24%,?,24%,-5,-2,?
Cc1cccc(C)c1NC(=O)c1sc(Cl)nc1C,-17%,-23%,-3%,14,1,10%
OC[C@@H](O)CN1CCN(c2ccccc2)CC1,·,15%,·,·,·,·
Nc1ccn(Cc2ccccc2)n1,-16%,?,-27%[46.1 µM],-16,4,7%
COc1ccccc1-c1noc(CCC(=O)Nc2cccc(C(F)(F)F)c2)n1,?,?,?,5,9,?
COc1cccc(CNS(=O)(=O)c2ccc(N3CCCC3=O)cc2)c1,-9%,?,?,-5,-3,?
CCCOC(=O)c1ccc(NC(=O)C(CC)CC)cc1,26%,?,8%,70*,40*,-11%
COC(=O)C(Cc1ccc(O)cc1)NC(=O)c1ccc2c(c1)OCCO2 (stereo not given),-15%,11%[46.1 µM],-11%,14,24,10%
Cn1c(-c2ccc(C=O)s2)nc2ccccc21,21%,10%,?,71,23*,6%
CC(C)(C)c1csc(CS(=O)(=O)c2ccccn2)n1,19%,·,·,88*,24*,19%
CCCc1cc(=O)oc2c3c(cc(OCC(=O)NCc4ccncc4)c12)OC(C)(C)CC3,?,·,·,-3,-2,?
CCOC(=O)c1c(NC(=O)Cc2ccccc2)sc2c1CCN(C)C2,-1%,·,·,4,-4,?
CCOC(=O)Cn1c(=O)oc2cc(S(=O)(=O)NCc3ccc(F)cc3)ccc21,25%,?,4%[46.1 µM],·,·,·
CC(=O)Oc1ccc(/C=C(\NC(=O)c2cccc(Br)c2)C(=O)Nc2ccc(C(=O)O)cc2)cc1,4%,·,·,·,·,21%
CC(=O)Nc1ccc2nc(SCc3ccccc3)sc2c1,75%,2%[46.1 µM],11%[46.1 µM],·,·,·
c1ccc(CSc2nnc(-c3ccco3)n2Cc2ccco2)cc1,2%,?,?,32,37*,-14%
CCCCn1c(=N)n(CC(O)COc2ccccc2)c2ccccc21 (stereo not given),?,?,?,-7,-5,?
CCOc1ccc(C(CC(=O)O)NC(=O)C(Sc2ccccc2)c2ccccc2)cc1 (stereo not given),-21%,-11%[46.1 µM],12%,0,-6,20%
CCn1c(SCC(=O)N2CCCCC2)nnc1-c1ccc(S(=O)(=O)N2CCN(C)CC2)cc1,-2%,-10%,26%,-6,-2,-2%
CN(C)C(=O)CSc1cnc2ccccc2n1,5%,-1%[46.1 µM],-4%[46.1 µM],14,4,5%
Cc1c(NC(=O)c2ccccc2N)cccc1C(=O)O,?,0%,1%,46*,25*,15%
SMILES,FMDV antiviral,MARV entry inh,Lassa entry inh,Shiga inhibitor,CHX counter,HCV inh
Cc1cccc(OCC(=O)NNC(=O)C2CCN(c3ncnc4sc(C)c(C)c34)CC2)c1,28µM*,-29%,-1%,·,·,-13%
CC(C)Oc1nc(-c2ccccc2O)nc2ccccc12,36%,7%,8%,18,-2,13µM*
Cn1cccc1CC(=O)N/N=C/c1ccc(C(C)(C)C)cc1,31%,?,-24%,54*,22*,-22%
O=C(NCc1cccc(C(F)(F)F)c1)C1CC(c2ccc(C(F)(F)F)cc2)=NO1 (stereo not given),-5%,·,·,-12,-2,2%
CS(=O)(=O)Nc1cccc(C2=NN(S(C)(=O)=O)C(c3ccc4c(c3)OCO4)C2)c1 (stereo not given),23%,-6%,?,50*,25*,-12%
CCCCNC(=O)[C@H]1N2C(=O)c3c(ccc(OC)c3OC)C2SC1(C)C (stereo not given in full),6%,·,·,18,-3,-1%
